# Laboratory results published in paper PMC7862700, “An all-to-all approach to the identification of sequence-specific readers for epigenetic DNA modifications on cytosine”.
# Legend:
# Experiment in all cases: DAPPL (digital affinity profiling via proximity ligation, sequencing); 10 mM Tris-HCl pH 7.5, 50 mM NaCl, 1 mM DTT, 4% glycerol, room temperature, 30 min; GST-TFs on glutathione beads, 16-mer random dsDNA library, 0.1% formaldehyde crosslink after washing; high values mean tight binding
# Details in all cases: protein: recombinant; tags: N-terminal GST; dsDNA, one strand shown
# [1] = molecular target: T1, GABPA (Homo sapiens, UniProt Q06546 1-454)
# T1 sequence: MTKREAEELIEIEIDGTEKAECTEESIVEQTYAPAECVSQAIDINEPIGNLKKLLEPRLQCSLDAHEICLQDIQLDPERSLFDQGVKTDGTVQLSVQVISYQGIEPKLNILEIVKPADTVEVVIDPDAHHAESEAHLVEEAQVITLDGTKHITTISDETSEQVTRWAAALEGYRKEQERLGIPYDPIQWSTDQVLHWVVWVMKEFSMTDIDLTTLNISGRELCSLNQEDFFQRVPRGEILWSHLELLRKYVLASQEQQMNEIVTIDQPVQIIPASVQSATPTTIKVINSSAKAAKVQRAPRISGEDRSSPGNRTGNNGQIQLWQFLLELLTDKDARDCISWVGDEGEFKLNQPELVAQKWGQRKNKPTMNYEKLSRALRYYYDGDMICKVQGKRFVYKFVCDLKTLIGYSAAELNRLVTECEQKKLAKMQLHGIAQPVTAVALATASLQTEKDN
# Outline: (§1)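 Pools were built from human transcription factors expressed in yeast as GST fusions, captured on glutathione beads and DNA-barcoded, along with a tag-only sample. Incubation with 200 nmole of a 16-mer random double-stranded DNA library lasted 30 min at room temperature in Tris/NaCl/DTT/glycerol buffer, and was followed by washing, 0.1% formaldehyde crosslinking, proximity ligation, PCR amplification and Illumina NextSeq500 sequencing. Binding signal is the quotient of each hexamer's read frequency for a factor and its frequency for the tag-only sample.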
# [2] = molecular target: T2, ERG (Homo sapiens, UniProt P11308 1-479)
# T2 sequence: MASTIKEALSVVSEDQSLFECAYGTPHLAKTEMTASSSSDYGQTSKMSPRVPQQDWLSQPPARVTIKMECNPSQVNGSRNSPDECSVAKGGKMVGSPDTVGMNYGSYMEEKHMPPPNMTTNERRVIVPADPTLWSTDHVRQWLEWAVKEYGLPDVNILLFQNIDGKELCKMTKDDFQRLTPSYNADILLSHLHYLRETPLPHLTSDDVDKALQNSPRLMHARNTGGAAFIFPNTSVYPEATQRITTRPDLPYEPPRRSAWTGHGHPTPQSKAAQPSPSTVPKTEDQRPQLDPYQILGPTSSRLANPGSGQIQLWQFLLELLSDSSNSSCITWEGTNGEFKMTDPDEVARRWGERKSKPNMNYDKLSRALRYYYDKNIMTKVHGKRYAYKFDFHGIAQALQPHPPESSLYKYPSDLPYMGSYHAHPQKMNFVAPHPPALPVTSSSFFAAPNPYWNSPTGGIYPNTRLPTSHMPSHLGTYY
# Outline: as §1
# [3] = molecular target: T3, EHF (Homo sapiens, UniProt Q9NZC4 1-300)
# T3 sequence: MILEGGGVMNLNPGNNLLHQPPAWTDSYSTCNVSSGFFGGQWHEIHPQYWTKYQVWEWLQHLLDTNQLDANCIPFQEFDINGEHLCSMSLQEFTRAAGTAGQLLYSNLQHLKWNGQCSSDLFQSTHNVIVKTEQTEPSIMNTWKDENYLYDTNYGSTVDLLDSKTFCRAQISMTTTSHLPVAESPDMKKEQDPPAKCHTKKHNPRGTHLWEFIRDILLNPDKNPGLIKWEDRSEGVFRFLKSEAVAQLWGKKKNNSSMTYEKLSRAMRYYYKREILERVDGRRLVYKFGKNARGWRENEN
# Outline: as §1
# [4] = molecular target: T4, ELK3 (Homo sapiens, UniProt P41970 1-407)
# T4 sequence: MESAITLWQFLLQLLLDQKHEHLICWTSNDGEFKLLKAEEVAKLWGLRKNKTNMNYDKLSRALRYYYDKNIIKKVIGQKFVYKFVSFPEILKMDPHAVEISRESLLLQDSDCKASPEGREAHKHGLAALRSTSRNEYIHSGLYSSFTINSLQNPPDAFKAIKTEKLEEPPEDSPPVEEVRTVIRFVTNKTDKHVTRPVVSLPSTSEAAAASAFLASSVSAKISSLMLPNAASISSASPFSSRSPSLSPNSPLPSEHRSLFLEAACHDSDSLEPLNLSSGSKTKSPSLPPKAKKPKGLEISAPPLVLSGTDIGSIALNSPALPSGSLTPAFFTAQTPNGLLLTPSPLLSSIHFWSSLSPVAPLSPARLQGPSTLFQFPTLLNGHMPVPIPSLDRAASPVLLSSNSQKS
# Outline: as §1
# [5] = molecular target: T5, SPIC (Homo sapiens, UniProt Q8N5J4 1-248)
# T5 sequence: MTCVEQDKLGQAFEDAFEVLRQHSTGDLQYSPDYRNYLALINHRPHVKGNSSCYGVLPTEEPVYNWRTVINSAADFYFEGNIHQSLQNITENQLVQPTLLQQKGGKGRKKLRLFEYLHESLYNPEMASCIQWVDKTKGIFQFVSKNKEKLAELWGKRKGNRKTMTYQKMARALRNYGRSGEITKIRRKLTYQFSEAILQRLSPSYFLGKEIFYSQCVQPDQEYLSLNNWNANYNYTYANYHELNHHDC
# Outline: as §1
# [6] = molecular target: T6, ETV2 (Homo sapiens, UniProt O00321 1-342)
# T6 sequence: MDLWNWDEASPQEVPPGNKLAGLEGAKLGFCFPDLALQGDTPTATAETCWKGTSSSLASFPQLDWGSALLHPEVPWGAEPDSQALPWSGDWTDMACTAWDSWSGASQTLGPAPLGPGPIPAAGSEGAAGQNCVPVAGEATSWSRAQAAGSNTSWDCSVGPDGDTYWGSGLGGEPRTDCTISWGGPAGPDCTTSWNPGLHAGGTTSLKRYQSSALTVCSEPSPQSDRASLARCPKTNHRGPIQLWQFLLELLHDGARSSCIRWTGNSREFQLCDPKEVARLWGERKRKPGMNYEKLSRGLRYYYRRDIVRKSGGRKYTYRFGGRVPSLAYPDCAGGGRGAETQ
# Outline: as §1
# [7] = molecular target: T7, ELF3 (Homo sapiens, UniProt P78545 1-371)
# T7 sequence: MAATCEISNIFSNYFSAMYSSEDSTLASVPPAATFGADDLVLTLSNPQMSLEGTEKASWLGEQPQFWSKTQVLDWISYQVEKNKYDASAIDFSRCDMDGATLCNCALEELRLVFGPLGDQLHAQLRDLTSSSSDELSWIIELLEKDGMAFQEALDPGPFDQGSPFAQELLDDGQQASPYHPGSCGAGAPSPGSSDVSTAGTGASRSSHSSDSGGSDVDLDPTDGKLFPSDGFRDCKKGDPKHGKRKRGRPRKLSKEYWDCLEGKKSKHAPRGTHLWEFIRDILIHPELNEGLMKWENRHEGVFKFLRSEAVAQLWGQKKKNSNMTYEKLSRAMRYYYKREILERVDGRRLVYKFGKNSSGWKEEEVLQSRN
# Outline: as §1
# [8] = molecular target: SPI1 (Homo sapiens, UniProt P17947 1-270)
# Outline: as §1
# [9] = molecular target: ELF1 (Homo sapiens, UniProt P32519 1-619)
# ELF1, sequence (P32519 whole entry): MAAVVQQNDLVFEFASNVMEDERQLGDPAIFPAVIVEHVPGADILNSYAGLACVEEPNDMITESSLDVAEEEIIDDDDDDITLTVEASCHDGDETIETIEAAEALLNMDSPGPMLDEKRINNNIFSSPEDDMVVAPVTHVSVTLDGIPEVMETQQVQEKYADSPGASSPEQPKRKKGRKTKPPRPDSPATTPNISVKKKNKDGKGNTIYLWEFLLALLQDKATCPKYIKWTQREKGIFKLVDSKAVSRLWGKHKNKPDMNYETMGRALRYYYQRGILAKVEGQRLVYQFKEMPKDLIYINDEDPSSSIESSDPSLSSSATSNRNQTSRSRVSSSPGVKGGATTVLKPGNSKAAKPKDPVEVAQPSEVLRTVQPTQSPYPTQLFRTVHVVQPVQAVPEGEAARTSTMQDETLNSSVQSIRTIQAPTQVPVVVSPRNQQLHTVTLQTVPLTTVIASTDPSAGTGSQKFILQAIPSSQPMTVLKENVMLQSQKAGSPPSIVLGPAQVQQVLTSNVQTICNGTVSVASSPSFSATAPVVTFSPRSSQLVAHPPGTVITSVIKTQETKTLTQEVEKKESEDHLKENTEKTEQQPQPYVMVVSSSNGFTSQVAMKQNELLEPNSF
# Outline: as §1
# [10] = molecular target: SPIB (Homo sapiens, UniProt Q01892 1-262)
# SPIB, sequence (Q01892 whole entry): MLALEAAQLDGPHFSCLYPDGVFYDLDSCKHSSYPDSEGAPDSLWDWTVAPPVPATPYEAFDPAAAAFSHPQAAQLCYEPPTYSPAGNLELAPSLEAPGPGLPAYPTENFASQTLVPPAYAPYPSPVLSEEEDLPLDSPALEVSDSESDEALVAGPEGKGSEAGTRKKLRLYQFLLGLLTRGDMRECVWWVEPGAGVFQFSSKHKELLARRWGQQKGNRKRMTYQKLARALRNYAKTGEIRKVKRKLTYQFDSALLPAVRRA
# Outline: as §1
# [11] = molecular target: T8, ELK4 (Homo sapiens, UniProt P28324-2 1-405)
# T8 sequence: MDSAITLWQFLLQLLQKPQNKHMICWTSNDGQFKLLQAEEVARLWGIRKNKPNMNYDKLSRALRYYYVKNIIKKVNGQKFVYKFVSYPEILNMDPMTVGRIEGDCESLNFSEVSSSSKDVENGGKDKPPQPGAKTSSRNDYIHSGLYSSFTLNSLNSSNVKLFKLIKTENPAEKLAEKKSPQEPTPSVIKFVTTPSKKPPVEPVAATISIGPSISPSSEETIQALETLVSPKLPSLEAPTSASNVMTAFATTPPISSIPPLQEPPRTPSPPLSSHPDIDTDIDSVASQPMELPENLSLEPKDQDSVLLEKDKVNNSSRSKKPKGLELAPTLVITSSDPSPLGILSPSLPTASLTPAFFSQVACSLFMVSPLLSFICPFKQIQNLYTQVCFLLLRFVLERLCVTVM
# Outline: as §1
# [12] = molecular target: ETV1 (Homo sapiens, UniProt P50549 1-477)
# ETV1, sequence (P50549 whole entry): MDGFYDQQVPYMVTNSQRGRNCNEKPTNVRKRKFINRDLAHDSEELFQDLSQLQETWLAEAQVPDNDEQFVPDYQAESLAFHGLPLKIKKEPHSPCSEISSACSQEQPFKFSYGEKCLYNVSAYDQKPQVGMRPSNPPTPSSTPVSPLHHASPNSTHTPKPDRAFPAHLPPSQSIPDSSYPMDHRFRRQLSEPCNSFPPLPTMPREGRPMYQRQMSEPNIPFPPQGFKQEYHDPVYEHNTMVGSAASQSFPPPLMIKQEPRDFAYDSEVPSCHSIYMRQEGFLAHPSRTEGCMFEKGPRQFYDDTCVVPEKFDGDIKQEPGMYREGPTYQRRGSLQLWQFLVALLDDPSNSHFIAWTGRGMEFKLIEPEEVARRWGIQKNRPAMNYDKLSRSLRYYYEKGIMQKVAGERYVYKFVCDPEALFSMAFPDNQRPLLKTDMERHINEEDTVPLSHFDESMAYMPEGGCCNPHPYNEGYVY
# Outline: as §1
# [13] = molecular target: T9, ERF (Homo sapiens, UniProt P50548 1-548)
# T9 sequence: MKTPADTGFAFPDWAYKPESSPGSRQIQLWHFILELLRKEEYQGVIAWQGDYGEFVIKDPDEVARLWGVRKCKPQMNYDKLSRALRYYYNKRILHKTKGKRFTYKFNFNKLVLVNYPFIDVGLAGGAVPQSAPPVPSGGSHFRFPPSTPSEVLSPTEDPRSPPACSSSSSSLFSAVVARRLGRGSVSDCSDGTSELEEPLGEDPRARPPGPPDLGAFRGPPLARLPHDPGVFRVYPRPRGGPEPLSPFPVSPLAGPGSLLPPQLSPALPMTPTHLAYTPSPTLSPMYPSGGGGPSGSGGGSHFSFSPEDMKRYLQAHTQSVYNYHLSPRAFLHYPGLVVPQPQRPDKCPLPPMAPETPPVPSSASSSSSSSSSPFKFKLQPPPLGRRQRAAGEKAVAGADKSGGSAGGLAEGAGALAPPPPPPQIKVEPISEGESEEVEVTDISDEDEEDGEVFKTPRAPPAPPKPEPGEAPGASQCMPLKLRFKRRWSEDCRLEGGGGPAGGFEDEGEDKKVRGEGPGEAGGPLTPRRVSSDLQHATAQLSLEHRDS
# Outline: as §1
# [14] = molecular target: T10, ETV3L (Homo sapiens, UniProt Q6ZN32 1-361)
# T10 sequence: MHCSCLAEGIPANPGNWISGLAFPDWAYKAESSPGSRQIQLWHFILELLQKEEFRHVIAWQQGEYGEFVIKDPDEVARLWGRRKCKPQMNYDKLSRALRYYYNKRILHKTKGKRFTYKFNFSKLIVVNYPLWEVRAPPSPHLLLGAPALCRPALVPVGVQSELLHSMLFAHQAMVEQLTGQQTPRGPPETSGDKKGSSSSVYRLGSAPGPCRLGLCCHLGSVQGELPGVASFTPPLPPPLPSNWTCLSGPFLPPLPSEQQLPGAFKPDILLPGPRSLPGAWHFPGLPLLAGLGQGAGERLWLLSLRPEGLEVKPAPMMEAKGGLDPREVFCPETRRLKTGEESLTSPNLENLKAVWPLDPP
# Outline: as §1
# [15] = molecular target: T11, SPDEF (Homo sapiens, UniProt O95238 1-335)
# T11 sequence: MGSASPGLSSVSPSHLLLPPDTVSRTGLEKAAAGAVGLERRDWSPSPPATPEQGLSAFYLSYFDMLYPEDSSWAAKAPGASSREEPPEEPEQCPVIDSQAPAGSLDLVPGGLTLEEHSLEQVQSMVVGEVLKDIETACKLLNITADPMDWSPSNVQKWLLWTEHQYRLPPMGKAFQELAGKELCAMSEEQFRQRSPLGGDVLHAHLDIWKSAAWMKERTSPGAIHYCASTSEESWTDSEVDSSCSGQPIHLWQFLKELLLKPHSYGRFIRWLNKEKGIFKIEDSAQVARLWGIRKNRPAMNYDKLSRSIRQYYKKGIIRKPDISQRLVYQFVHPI
# Outline: as §1
# [16] = molecular target: T12, ETV7 (Homo sapiens, UniProt Q9Y603 1-341)
# T12 sequence: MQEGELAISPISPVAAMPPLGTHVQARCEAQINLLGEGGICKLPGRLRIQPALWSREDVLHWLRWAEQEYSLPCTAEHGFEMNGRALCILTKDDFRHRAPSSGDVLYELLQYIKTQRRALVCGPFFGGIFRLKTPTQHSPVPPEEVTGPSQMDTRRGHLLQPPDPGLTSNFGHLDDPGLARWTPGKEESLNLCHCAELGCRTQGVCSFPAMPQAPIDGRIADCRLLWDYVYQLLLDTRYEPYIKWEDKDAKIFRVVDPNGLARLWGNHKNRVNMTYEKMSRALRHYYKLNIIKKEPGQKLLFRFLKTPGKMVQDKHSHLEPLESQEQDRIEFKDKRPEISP
# Outline: as §1
sequence,measurement,setting,value
ACGAGC,binding signal,[1],"1.01 fold enrichment (6-mer frequency, TF over GST control)"
same,binding signal,[2],"1.01 fold enrichment (6-mer frequency, TF over GST control)"
same,binding signal,[3],"1.02 fold enrichment (6-mer frequency, TF over GST control)"
same,binding signal,[4],"1.03 fold enrichment (6-mer frequency, TF over GST control)"
same,binding signal,[5],"1.06 fold enrichment (6-mer frequency, TF over GST control)"
same,binding signal,[6],"1.04 fold enrichment (6-mer frequency, TF over GST control)"
same,binding signal,[7],"1.01 fold enrichment (6-mer frequency, TF over GST control)"
GTGGTT,binding signal,[8],"1.02 fold enrichment (6-mer frequency, TF over GST control)"
same,binding signal,[4],"1.01 fold enrichment (6-mer frequency, TF over GST control)"
same,binding signal,[5],"1.01 fold enrichment (6-mer frequency, TF over GST control)"
same,binding signal,[7],"1.1 fold enrichment (6-mer frequency, TF over GST control)"
CCACGT,binding signal,[1],"1.09 fold enrichment (6-mer frequency, TF over GST control)"
same,binding signal,[9],"1.04 fold enrichment (6-mer frequency, TF over GST control)"
same,binding signal,[10],"1.03 fold enrichment (6-mer frequency, TF over GST control)"
same,binding signal,[4],"1.05 fold enrichment (6-mer frequency, TF over GST control)"
same,binding signal,[5],"1.09 fold enrichment (6-mer frequency, TF over GST control)"
same,binding signal,[11],"1.01 fold enrichment (6-mer frequency, TF over GST control)"
same,binding signal,[12],"1.01 fold enrichment (6-mer frequency, TF over GST control)"
same,binding signal,[13],"1.07 fold enrichment (6-mer frequency, TF over GST control)"
same,binding signal,[14],"1.04 fold enrichment (6-mer frequency, TF over GST control)"
same,binding signal,[15],"1.02 fold enrichment (6-mer frequency, TF over GST control)"
same,binding signal,[16],"1.06 fold enrichment (6-mer frequency, TF over GST control)"
